# Screens (PubChem BioAssay)
# JMJD2A Tudor – qHTS Assay for Inhibitors of JMJD2A-Tudor Domain | Lysine-specific demethylase 4A (Homo sapiens), O75164 | AlphaScreen JMJD2A-Tudor / H3K4me3 peptide binding | Potency, µM (doses to about 114 µM), hits mostly inhibitors | 4.4% of 390,000 active; further: nearly all actives have a fitted effect of over 50% in size
# L3MBTL1 block – qHTS Assay for the Inhibitors of L3MBTL1 | AlphaScreen L3MBTL1–H3K9me1 peptide binding | Potency, µM (highest dose often 57.1 µM), most hits filed as inhibitors | 0.66% of 230,000 active | Lethal(3)malignant brain tumor-like protein 1 (Homo sapiens), Q9Y468 | AID 485360, 2010; further: nearly all actives have a fitted effect of over 60% in size
#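 First, the protein-peptide complex forms for 30 min at room temperature (L3MBTL1 50 nM, biotinylated H3K9me1 peptide 75 nM). Next, compounds are pin-transferred and incubated 30 min. Finally, AlphaScreen beads are added and read after 30 min.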
# G9a block – qHTS Assay for Inhibitors of Histone Lysine Methyltransferase G9a; Histone-lysine N-methyltransferase EHMT2 (Homo sapiens), Q96KQ7; G9a H3K9 monomethylation, AlphaScreen, 2 h; Potency, µM (series often up to 102 µM), hits mostly inhibitors; 8.8% of 350,000 active; further: nearly all actives have a fitted effect of over 75% in size
#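 G9a (20 nM) preincubated 15 min RT with compounds, then 500 nM biotinylated H3K9 peptide and 20 uM SAM added; 2 h RT reaction. Monomethyl-H3K9 product detected by AlphaScreen with anti-H3K9me1 antibody, streptavidin donor and anti-rabbit IgG acceptor beads.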
# HP1b chromo inh – HTS for Inhibitors of HP1-beta Chromodomain Interactions with Methylated Histone Tails; Potency, µM (doses to about 114 µM), actives largely listed as inhibitors; AlphaScreen HP1-beta / biotin-H3K9me3 peptide binding; AID 540317, 2011; 0.56% of 390,000 active; Chromobox protein homolog 1 (Homo sapiens), P83916; further: nearly all actives have a fitted effect of over 70% in size
#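 HP1-beta protein (50 nM final) preincubated 30 min at room temperature with biotinylated H3(1-18)K9me3 peptide (50 nM) in PBS pH 7.4, 0.01% Tween-20, then compound added for 30 min. AlphaScreen streptavidin donor/nickel chelate acceptor beads (10 ug/mL final), 30 min dark, luminescence read.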
# BAZ2B inh – qHTS Assay for Inhibitors of BAZ2B; AlphaScreen BAZ2B-H3K14Ac peptide displacement; 4.4% of 360,000 active; Potency, µM (highest dose often 114 µM), actives largely listed as inhibitors; further: nearly all actives have a fitted effect of over 60% in size
#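 AlphaScreen displacement of biotin-H3(5-23)K14Ac peptide (50 nM final) from BAZ2B (50 nM final) in PBS pH 7.4, 0.01% Tween-20; complex preformed 30 min RT, then compounds (top 110 uM) 30 min RT, beads 20 min dark.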
# Sfp PPTase inh – qHTS Assay for Inhibitors of Bacillus subtilis Sfp phosphopantetheinyl transferase (PPTase). 4'-phosphopantetheinyl transferase ffp (Bacillus subtilis), Q9F4F7. Biochemical Sfp PPTase activity, qHTS. Potency, µM, most hits filed as inhibitors. 3.5% of 310,000 active. AID 1490, 2009;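 further: the enzyme is Sfp with the accession as filed and its product quenches rhodamine fluorescence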
#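 Fluorescence-quenching assay with 15 nM Sfp, 5 uM rhodamine-CoA and 12.5 uM BHQ-2-labelled ybbR peptide in pH 7.6 Hepes/MgCl2 buffer. Enzyme was pre-incubated with compound for 15 min at room temperature. Rate was taken from the 30-min fluorescence change (525/598 nm).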
# A number is an active result; . = inactive; ? = inconclusive; / = no result shown; [ ] = dose if it differs, or a comment. Compounds with a hit are over-represented: about 12% of the library has one in this group of screens. The call rests on the fitted dose curve; in most records, active means well fitted curve in the direction sought with a large enough effect; inconclusive means small, poorly fitted or top-dose-only effect, or another doubt; inactive means no such curve, though single readings can be large; an effect the other way counts as inactive or inconclusive.
SMILES,JMJD2A Tudor,L3MBTL1 block,G9a block,HP1b chromo inh,BAZ2B inh,Sfp PPTase inh
O=C1OC(c2ccccc2)=C/C1=C\N1CCOCC1,?,.,8.9µM,.,.,?
O=S(=O)(c1ccc2c(c1)CCCC2)N1CCN(c2nc(-c3ccccc3)nc3ccccc23)CC1,.,/,/,.,/,/
N#Cc1ccc(OCC(=O)Nc2nc(-c3cccnc3)cs2)cc1,.,.,.[12.7 µM],.,.,/
COc1ccc(C2C(C#N)=C(SCC(=O)Nc3ccc(C)cc3)NC3=C2C(=O)CC(C)(C)C3)cc1 (configuration not stated),.,.,?,.,.,?
CCC1(c2ccc(Cl)cc2)NC(=S)N(c2ccc(C)c(C)c2)N1 (configuration not stated),.,.,17.8µM,.,.,.
CCCCCCN1N=C(C)C(C(=O)c2ccc(Cl)cc2)C1=O (configuration not stated),?,.,.,.,.,.
Cc1nc(NC(=O)c2ccccc2)sc1-c1csc(Nc2ccc(Cl)cc2)n1,/,.,45µM,/,.,.
CN1CCN(CCCN(Cc2ccco2)C(=S)Nc2ccc(Cl)cc2)CC1,.,?,.,.,.,.
NC(=O)c1sc2nc(-c3ccccc3)ccc2c1N,.,.,/,.,.,.
CCCCOc1ccc(C2=NC(c3cccs3)=Nc3ccc(CC)cc3N2)cc1,?,/,?,.,?,/
Cc1nc2ccccn2c1C(=O)NNC(=S)Nc1ccc(Cl)cc1,?,.,1.26µM,.,.,.
O=C(CSc1nc2sc3c(c2c(=O)[nH]1)CCCC3)Nc1ccccc1F,.,/,?,.,.,/
Cc1cc(C)c(S(=O)(=O)/N=C2\C=CC(=O)C(Cl)=C2)c(C)c1,32µM,/,7.9µM,?,.,50µM
Cc1ccsc1CN(C)CC(=O)Nc1ccc([N+](=O)[O-])cc1Cl,.,/,39.8µM,?,.,.
COc1cc(C(=O)NCC(=O)N/N=C/c2ccccn2)cc(OC)c1OC,?,/,.,.,.,45µM
COc1ccc(Nc2nc3ccccc3nc2NS(=O)(=O)c2cccs2)c(OC)c1,.,/,?,.,.,.
CCC(=O)Nc1nc2ccccc2n1CCN1CCOCC1,3.2µM,.,?,.,/,.
Cn1c(=O)c(C(=O)COC(=O)c2cc(C(F)(F)F)nc3c(C(F)(F)F)cccc23)c(N)n(CC2CC2)c1=O,/,.,50.1µM,/,.,.
Cc1noc2nc(C(=O)O)nc(N3CCCCC3)c12,39.8µM,/,12.6µM,.,?,/
COc1ccc(C2NCCc3c2[nH]c2ccccc32)cc1CSc1nc2ccccc2s1 (configuration not stated),25µM,.,8.9µM,?,45µM,45µM
COc1ccccc1-n1c(SCC(=O)NCc2ccc3c(c2)OCO3)nc2cc([N+](=O)[O-])ccc21,50.1µM,.,?,?,.,.
COc1ccc(-n2nnnc2C2CCN(S(=O)(=O)c3ccc(NC(C)=O)cc3)CC2)cc1,.,/,.,.,.,/
CCCOc1ccc(N2C(=O)CC(N3CCN(c4ccccc4OC)CC3)C2=O)cc1 (configuration not stated),.,/,45µM,.,.,.
CCN(CC)CCNC(=O)Nc1ccc2c(c1)N(Cc1ccccc1)C(=O)c1ccccc1S2,.,/,.,.,.,/
COc1ccc(Br)cc1C(=O)NC(=S)Nc1ccc(CN2CCOCC2)cc1,?,/,.[0.0925 µM],.,25.1µM,?
Cc1ccc(OCc2cc(=O)n3cc(C)sc3n2)c(NC(=O)c2ccco2)c1,?,/,.,.,.,/
Cc1cccnc1NC(=O)c1ccc2nc(N)sc2c1,.,/,40µM,.,.,.
O=C(Nc1nc(-c2ccccn2)cs1)c1cc(Cl)ccc1[N+](=O)[O-],56.2µM,10µM,5.62µM,?,14.1µM,44.7µM
COc1ccc(Nc2nc(-c3cccs3)cs2)c(OC)c1,2.51µM,/,11.2µM,50.1µM,31.6µM,?
